Source: PubChem BioAssay (NCI)
The panel holds about 79,000 compounds, 15% with a hit somewhere; the sample as a whole holds those more often. Active and inactive are the calls of the source. Cut-off read from the data, not from the text of the source: active = growth inhibition above about 70%; inactive = the rest.

Experiments:
[1] = NCI Yeast Anticancer Drug Screen. Data for the rad50 strain (AID 155);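 note: 0% = growth of vehicle-only cultures of the same strain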; conditions: S. cerevisiae rad50 strain growth inhibition; at 50.0 µM; stronger effect = higher value
In short: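 Inhibition values express reduced yeast growth in compound-treated cultures relative to vehicle-treated controls.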

[2] = NCI Yeast Anticancer Drug Screen. Data for the mec2-1 strain (AID 157); conditions: S. cerevisiae mec2-1 strain, at 50.0 µM, stronger effect = higher value
In short: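 Each compound was tested on mec2-1 yeast, a strain altered in DNA damage repair or cell cycle control. Growth inhibition is reported relative to vehicle.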

[3] = NCI Yeast Anticancer Drug Screen. Data for the sgs1 mgt1 strain (AID 161);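 note: 0% = growth of cultures given vehicle only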; conditions: S. cerevisiae sgs1 mgt1 strain, at 50.0 µM, stronger effect = higher value
In short: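 Read-out: growth inhibition vs vehicle controls. Cells: mutant yeast strain deficient in DNA damage repair.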

[4] = NCI Yeast Anticancer Drug Screen. Data for the cln2 rad14 strain (AID 165);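 note: 0% = growth equal to vehicle treated cultures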; conditions: S. cerevisiae cln2 rad14 strain, at 50.0 µM, stronger effect = higher value
In short: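 Test compounds were added to cln2 rad14 yeast cultures; inhibition of growth was then determined by comparison with vehicle treatment.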

[5] = NCI Yeast Anticancer Drug Screen. Data for the bub3 strain (AID 167); conditions: S. cerevisiae bub3 mutant strain, at 50.0 µM, stronger effect = higher value
In short: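 Steps: expose the mutant yeast strain to compound; grow alongside vehicle-treated cultures; measure growth; express inhibition against the vehicle cultures.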

[6] = NCI Yeast Anticancer Drug Screen. Data for the mlh1 rad18 strain (AID 175); conditions: S. cerevisiae mlh1 rad18 strain growth inhibition; at 50.0 µM; stronger effect = higher value
In short: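 Inhibition values reflect reduced growth of mutant yeast versus vehicle-treated controls following compound exposure; the mutations affect DNA damage repair.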

Measured: growth inhibition

O=c1c2ccccc2n2c(-c3ccccc3O)nnc2n1-c1ccccc1
inactive: [1] 6.5% | [2] 14.8% | [3] 35.1% | [4] 26.2% | [5] 6.6% | [6] 18.2%

CC(=O)N1C(=O)C(=O)c2ccccc21
inactive: [1] 5.9% | [2] -5.4% | [3] -4.8% | [4] -25% | [5] -1.5% | [6] 23.5%

CCCC(=O)OCC(O)CO (configuration not stated)
inactive: [1] 12.2% | [2] 1.5% | [3] 1.3% | [4] 18.5% | [5] 4.1% | [6] 18.6%

O=C1C=C2CCC[C@H]3OC(=O)C[C@@]23CC1
inactive: [1] 12.4% | [2] 16.2% | [3] 35.3% | [4] 28.4% | [5] -0.95% | [6] 27.4%

CNC(=O)/C=C/C1=CN2C(=O)c3ccc(C)c(O)c3NC(OC)C2C1 (configuration not stated)
active: [1] 91.5% | [2] 93.7% | [3] 93% | [4] 92.6% | [5] 92.3% | [6] 89.2%

N#Cc1cccc(-c2ccc(-c3ccccc3)o2)c1
inactive: [1] 31.6% | [2] 27.4% | [3] 27.1% | [4] -7.25% | [5] 60.9% | [6] 20.4%

CCOc1ccc(N=C=S)cc1
inactive: [1] 29.9% | [2] -3.05% | [3] 18% | [4] 22.3% | [5] 18.9% | [6] 49%

O=c1[nH]cnc2c1ncn2CCCc1ccccc1
inactive: [1] -1% | [2] 7.5% | [3] 2.8% | [4] -69.6% | [5] 3% | [6] -17.1%

COC(=O)c1nc(N)nc(C(=O)OC)c1C(=O)c1cccc([N+](=O)[O-])c1
inactive: [1] -11.1% | [2] -19.4% | [3] -33.2% | [4] 30.6% | [5] -21.7% | [6] -16.8%

NC(=S)SCCC(=O)N1CCCC1
inactive: [1] -1.25% | [2] -10.1% | [3] -9.55% | [4] -19.6% | [5] -7.35% | [6] -1.7%

Cc1cc2nc3c(=O)[nH]c(=O)nc-3n(CCOC(=O)CCC(=O)O)c2cc1C
inactive: [1] -8.35% | [2] 9.45% | [3] 10.5% | [4] 0.2% | [5] 3.1% | [6] 3.95%

CCC1(C)CCC(C)(CC)c2cc(C)ccc21 (configuration not stated)
inactive: [1] 9.9% | [2] 9.15% | [3] -6.95% | [4] -16.8% | [5] 8.4% | [6] 25.9%

COC(=O)CCBr
inactive: [1] -19.8% | [2] 8.15% | [3] 28.8% | [4] -18.2% | [5] -1.9% | [6] 3.5%

C/C(CCC(=O)O)=N\NC(=O)COc1ccc(Cl)cc1Cl
inactive: [1] 31.4% | [2] -0.15% | [3] 18.6% | [4] 12.1% | [5] 14.8% | [6] 13.8%

Oc1ccc2nccnc2c1
inactive: [1] 10.1% | [2] 1.6% | [3] 10.2% | [4] -1.6% | [5] 3.6% | [6] 13.1%

Cc1ccc(C(C(=O)O)c2ccc(C)cc2)cc1
inactive: [1] 45.5% | [2] 2.25% | [3] 44.9% | [4] 27.4% | [5] 22.1% | [6] 29.2%

CCCCC(=O)CCC(=O)O
inactive: [1] 9.7% | [2] 11.6% | [3] 4.95% | [4] 13.8% | [5] 9.7% | [6] 12.7%

O=c1c(O)c(-c2cc(O)c(O)c(O)c2)oc2cc(O)ccc12
inactive: [1] -35.5% | [2] -36.8% | [3] -24.3% | [4] -8.8% | [5] -32.8% | [6] -29.8%

OC(CBr)c1cc(-c2ccccc2)nc2c(Cl)cc(Cl)cc12 (configuration not stated)
inactive: [1] 31.9% | [2] -8.45% | [3] 33.6% | [4] -16.7% | [5] 11.8% | [6] 50.8%

CC(=O)OCCn1c([N+](=O)[O-])cnc1/C=[N+](/C)[O-]
inactive: [1] 11.2% | [2] 16.9% | [3] 16.8% | [4] 1.9% | [5] 9.85% | [6] 33.3%

CCCCCC(O)C(C)C (configuration not stated)
inactive: [1] 1.5% | [2] -2.55% | [3] -8.65% | [4] -36.8% | [5] 15.7% | [6] 6.8%

O=[N+]([O-])c1ccccc1C1N2CCCCC2[C@@H]2c3[nH]c4ccccc4c3CCN12 (some centres not stated)
inactive: [1] 0.2% | [2] -11.9% | [3] 3.3% | [4] 1.85% | [5] 3.05% | [6] 8.3%

CCN(CC)CCCC#CCN1CCOCC1
inactive: [1] -39.5% | [2] -48.5% | [3] -21.4% | [4] -16.9% | [5] -44.7% | [6] -20.1%

O=C(O)CNC(=O)CNC(=O)c1ccc2ccccc2n1
inactive: [1] 2.7% | [2] -4.05% | [3] 11.1% | [4] 10.7% | [5] -14.3% | [6] 15.9%

O=S(=O)(Nc1ccn(-c2ccccc2)n1)c1ccc(NCc2c3ccccc3nc3cc(Cl)ccc23)cc1
inactive: [1] 17.1% | [2] 21.2% | [3] 15.8% | [4] -24.2% | [5] -13.6% | [6] 23.6%

CCCCCCCCCc1ccc(COCC)cc1
inactive: [1] -9.55% | [2] 11.9% | [3] 7.05% | [4] -16% | [5] 22.1% | [6] 9.55%

O=[N+]([O-])c1ccc(N=NC(=S)NNc2ccccc2)cc1
inactive: [1] 38.9% | [2] 0.65% | [3] 39.5% | [4] -3.35% | [5] 20.2% | [6] 23.5%

COC(=O)c1ccc(NCc2cc(O)ccc2O)cc1O
active: [1] 88.5% | [2] 90.5% | [3] 83.7% | [5] 84.8% | [6] 91.5%
inactive: [4] 67.7%

CCOc1ccc(N2CC(=O)N3CCCC(c4ccccc4)N3C(=O)C2)cc1 (configuration not stated)
inactive: [1] -23.7% | [2] -10.9% | [3] 13.4% | [4] 4.9% | [5] 12.1% | [6] 8.55%

O=C(O)CCC(=O)Oc1ccccc1
inactive: [1] -17.6% | [2] 11.2% | [3] 13.2% | [4] 31.6% | [5] 9.6% | [6] 44.5%

COCCCNc1ccc([N+](=O)[O-])cn1
inactive: [1] -21.4% | [2] -40.6% | [3] -20.4% | [4] 2.2% | [5] -13% | [6] -14.4%

COc1ccc(/C=C/Cc2cc3c(cc2OC(C)=O)OCO3)cc1
inactive: [1] 11.8% | [2] 0.4% | [3] 26.1% | [4] -8.4% | [5] 33% | [6] 12.4%

Cc1cc(OC(=O)c2ccc(N)cc2)ccc1C1=NCC(C)S1 (configuration not stated)
inactive: [1] 39% | [2] 20% | [3] 38% | [4] -3.05% | [5] 8.3% | [6] 0.1%

CCCCCCCCCCCCCCCCN(C)C(=S)c1ccc(OC)cc1
inactive: [1] 25.4% | [2] -3.4% | [3] -1.8% | [4] -3.15% | [5] -1% | [6] -8.4%

CCCCCCCCCCC1OC(C)C(C)O1 (configuration not stated)
inactive: [1] 0.4% | [2] -13.1% | [3] -7.3% | [4] -25.1% | [5] -5.5% | [6] 13.2%

CC(C)COP(C)(=O)C(N)(C(F)(F)F)C(F)(F)F (configuration not stated)
inactive: [1] 10.9% | [2] 8% | [3] 35.6% | [4] 25.8% | [5] 40.1% | [6] -12.4%

Cc1ccc(S(=O)(=O)CCOC(=O)Nc2ccccc2)cc1
inactive: [1] 2.5% | [2] 12.6% | [3] 1.7% | [4] -12.4% | [5] -14.6% | [6] 11.5%

COc1cc2cc(c1Cl)NC(=O)/C=C/[C@]1(C)O[C@H]1[C@H](C)[C@@H]1C[C@@](O)(NC(=O)O1)[C@H](OC)C=C/C=C(\C)C2
inactive: [1] 20.2% | [2] 4.55% | [3] 12.1% | [4] 22.1% | [5] 20.5% | [6] 21.4%

c1ccc(Cc2ncc(-c3ccccc3)cc2-c2ccccc2)cc1
inactive: [1] -19.4% | [2] -14.8% | [3] 3.1% | [4] 3.65% | [5] 7.3% | [6] 4.2%

COc1ccc(CC#N)cc1OC
inactive: [1] 6.5% | [2] -8.3% | [3] -5.6% | [4] -54.8% | [5] -31.4% | [6] -5.2%

CCN(CC)c1nc2c(c(=O)n(C)c(=O)n2C)n1CCCNCC(O)c1ccc(O)c(O)c1 (configuration not stated)
inactive: [1] -15.7% | [2] -16.4% | [3] -30.9% | [4] -47.1% | [5] -1.85% | [6] -31.5%

NC(=O)OCC1CCCCC1OC(N)=O (configuration not stated)
inactive: [1] 26.1% | [2] -17.4% | [3] -14.4% | [4] -92.7% | [5] -2.6% | [6] -10.4%
